High-throughput results deposited in PubChem by several laboratories.
CSC inhib – cancer stem cell inhibition; cancer stem cell-like cells viability, luminescence; inhibition, % at 7.5 µM; hit rate 1.1% among 300,000; in the data active = inhibition above about 75%; inconclusive = no clear call, values can overlap the other calls; tested in HMLE shEcad cells
Calb FLC – affects C. albicans growth with fluconazole | C. albicans CaCi-2 (fluconazole-resistant clinical isolate) + fluconazole, Alamar Blue growth, 48 h | growth inhibition, % (no concentration beside the values) | hit rate 0.57% among 300,000 | AID 1979;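 active = growth inhibition above about 58% in most replicates, limit read from the data, passing the limit was not always enough; inconclusive = exactly half the replicates above a set limit; inactive = most replicates below a set limit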;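 note: all wells also contain fluconazole at 8 µg/ml as a sub-toxic cotreatment; 0% = median of DMSO wells and 100% = median of geldanamycin control wells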
ALR inh – human ALR oxidase inhibition via reduced H2O2; P55789; purified ALR, DTT oxidation, H2O2 HRP-luminol luminescence; inhibition, % (test concentration not listed); hit rate 3.8% among 290,000;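 active = mean replicate inhibition above about 79%, with every replicate also reaching it, limit read from the data; inconclusive = only one of the two criteria met; inactive = mean below limit and not every replicate reaching it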
PP1 inh – blocks human PP1-alpha phosphatase, a PP5 counter-screen; P62136; purified PP1alpha, OMFP fluorescence; inhibition, % at 6.7 µM; hit rate 0.9% among 320,000; AID 2235;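 active = inhibition above the mean inhibition of all tested compounds plus 3 SD, computed separately for each screening campaign, cut at about 15% in these data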
Target sequence (P62136 whole entry, looked up): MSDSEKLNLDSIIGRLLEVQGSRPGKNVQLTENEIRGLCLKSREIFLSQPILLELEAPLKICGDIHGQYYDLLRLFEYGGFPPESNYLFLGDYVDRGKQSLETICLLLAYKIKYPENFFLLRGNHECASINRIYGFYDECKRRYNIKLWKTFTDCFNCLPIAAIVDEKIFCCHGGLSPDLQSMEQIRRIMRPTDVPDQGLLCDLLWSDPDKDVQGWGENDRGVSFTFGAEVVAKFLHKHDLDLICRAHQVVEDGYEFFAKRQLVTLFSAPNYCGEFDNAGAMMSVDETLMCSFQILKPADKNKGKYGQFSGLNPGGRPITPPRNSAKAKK
PP5 primary – blocks human protein phosphatase 5 activity; P53041; purified PP5c, OMFP substrate fluorescence; inhibition, % at 6.7 µM; hit rate 0.18% among 320,000;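 active = inhibition above the campaign's mean inhibition across all tested compounds plus 3 SD, cut at about 9.5% in these data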;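 note: 0% = DMSO only and 100% = 100 µM cantharidin control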
An asterisk follows results filed as active; u = inconclusive; x = no result given. A selection: hits, their analogues and other compounds. The true share with any hit is near 5.4%.

SMILES	CSC inhib	Calb FLC	ALR inh	PP1 inh	PP5 primary
CC(=O)Nc1ncnc2c1c(-c1ccc(Cl)cc1)nn2C(C)(C)C	19	102*	1	-4	1
Cc1ccc(S(=O)(=O)NNC(=S)Nc2cccc(F)c2)cc1	-2	6	99*	4	4
O=C(O)/C=C/C(=O)Nc1ccc2c(c1)C(=O)c1ccccc1C2=O	-6	9	97*	0	-2
O=C(O)CCCn1cc(NC(=O)COc2ccccc2F)cn1	x	-2	x	-5	-5
Clc1ccc(-c2nnc(-c3ccccc3)c(N3CCSCC3)n2)cc1	1	7	47	1	1
CS(=O)(=O)N(CCc1ccccc1)CC(=O)NCc1ccccc1	7	0	-4	-2	-2
Cc1cccc(N2C(=O)C(Oc3ccc(Cl)cc3Cl)C2C(=O)O)c1C (stereo not drawn)	6	-5	37	3	0
Cc1nccn1CC1CCc2c(c3ccccc3n2C)C1=O (stereo not drawn)	-2	-5	-14	1	-1
CCOC(=O)C(=O)NNc1ccc(C)cc1	102*	10	100*	-2	-4
COC(=O)Nc1nc(-c2ccc(F)cc2)c(C)s1	x	-5	21	1	3
CCOC(=O)c1c(NC(=O)COC(=O)c2ncc(Cl)c(Cl)c2Cl)sc(C(=O)N(C)C)c1C	9	21	-4	-5	-2
CCc1ccc(-c2cn(C3CCCCC3)c(=S)[nH]2)cc1	36	-16	97*	5	4
COc1cc(C2N(c3ccccc3)CCN2c2ccccc2)ccc1OC(C)=O	-4	-8	94*	-2	1
Cc1nc(SCC(=O)Nc2ccc(N3CCOCC3)cc2)nc(C)c1C	3	-6	x	-3	-3
COc1ccc(C2C3=C(CCCC3=O)Nc3nc(-c4cc(OC)c(OC)c(OC)c4)nn32)cc1OC (stereo not drawn)	-12	12	-3	-3	0
CC(C(=O)c1ccccc1)[n+]1cccc(Br)c1 (stereo not drawn)	-12	75*	0	2	1
O=C(COc1cccc2cccnc12)N/N=C/c1ccc(O)cc1	3	47	99*	0	0
O=C(O)c1ccc(N/N=C/c2cn(Cc3ccccc3F)c3ccccc23)cc1	11	3	98*	4	1
CCCc1[nH]c2ccc(C(=O)OC)cc2c1CCC	16	-5	0	-2	7
CC(=O)Nc1cccc(-c2csc(Nc3ncccn3)n2)c1	x	-6	x	x	x
COc1cccc(NC(=O)NNC(=O)C(C)Oc2ccc3ccccc3c2)c1 (stereo not drawn)	-9	12	3	x	x
Cc1sc(NC(=O)c2ccc(F)cc2)c(CN2CCCCCC2)c1C	-9	22	-3	3	4
O=C(NCCN1CCN(c2ccccc2)CC1)C1CCCN(S(=O)(=O)c2cnc[nH]2)C1 (stereo not drawn)	-3	8	97*	-1	3
CC(C)CC(NC(=O)c1ccccc1)C(=O)OCC(=O)Nc1ccc(Br)cn1 (stereo not drawn)	7	9	99*	1	1
CCOC(=O)C1CCN(C(=O)c2cccnc2Oc2ccc(Cl)cc2)CC1	-2	-2	-3	-5	-1
SMILES	CSC inhib	Calb FLC	ALR inh	PP1 inh	PP5 primary
Nc1nc(-c2ccc(-c3ccccc3)cc2)cs1	-1	5	99*	-7	-5
NS(=O)(=O)c1ccc(NC(=O)CSC2CCCCC2)cc1	-14	-1	-10	0	0
COc1ccc(C(=O)c2ccccc2Cl)cc1	7	-6	-17	0	0
OC(CN1CCN(c2ccccn2)CC1)Cn1c2ccc(Cl)cc2c2cc(Cl)ccc21 (stereo not drawn)	105*	10	-12	-6	5
CC(=O)c1ccc(-c2ccc(C(=O)NC3CC(C)(C)NC(C)(C)C3)o2)cc1	-2	-1	98*	-2	0
O=C(Cc1ccccc1)N/N=C/c1cc2c(cc1Cl)OCO2	-13	-9	-1	0	1
COc1ccc(-c2ccnc3nc(N4CCOCC4)nn23)cc1	8	8	x	-12	2
COc1cc(NC(=O)c2ccnc(N)c2)cc(C(=O)Nc2cccc(C(F)(F)F)c2)c1	97*	0	0	13	2
Nc1ccc(Cc2nc3cc4ccccc4cc3[nH]2)cc1	37	-10	-6	-1	1
Oc1ccc(-c2csc(Nc3ncccn3)n2)c(O)c1	-2	21	17	0	3
O=C1C2=C(NC(=S)NC2c2ccc(Cl)cc2)NC(c2ccc(Cl)cc2)N1c1ccc(Cl)cc1 (stereo not drawn)	101*	25	1	5	4
